A word on the inhibition: it is the relative decrease from the control value, in per cent.

The campaign covered roughly 340,000 compounds. About 1,700 (0.5%) were called active. Only a selection was taken, and actives are over-represented in it overall. A number with no mark means an inactive call. Cut-off read from the data, not from the text of the source: active = inhibition above about 40%; inactive = the rest.

This assay deals with Cysteine protease ATG4B (Homo sapiens) (UniProt Q9Y4P1). Nature of the assay: blockers of ATG4B cysteine protease activity – biochemical, fluorescence, uHTS, primary screen (AID 504462). Conditions: ATG4B cleavage of LC3-PLA2, NBD-HPC fluorescence, 1 h; at 8.33 µM; active compounds read high.
Chain of Cysteine protease ATG4B (Homo sapiens) (Q9Y4P1 whole entry, looked up): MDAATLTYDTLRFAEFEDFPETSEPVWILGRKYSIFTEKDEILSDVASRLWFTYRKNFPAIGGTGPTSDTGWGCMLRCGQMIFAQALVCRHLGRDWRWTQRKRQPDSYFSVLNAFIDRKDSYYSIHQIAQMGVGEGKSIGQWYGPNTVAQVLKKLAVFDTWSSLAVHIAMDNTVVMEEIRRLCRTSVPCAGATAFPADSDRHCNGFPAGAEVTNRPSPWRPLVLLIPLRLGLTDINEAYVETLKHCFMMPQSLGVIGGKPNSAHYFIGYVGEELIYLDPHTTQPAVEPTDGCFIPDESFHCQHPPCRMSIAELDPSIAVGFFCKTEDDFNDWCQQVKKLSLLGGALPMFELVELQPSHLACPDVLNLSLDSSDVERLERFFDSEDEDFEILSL
On to `O=C(COC(=O)c1ccc2c(c1)OCCO2)NCc1ccccc1Cl`, for which the inhibition was 22.8%.
Take `O=C(CSc1nc(-c2ccccc2)cs1)Nc1cccc([N+](=O)[O-])c1`: the inhibition is 41.4% (active).
To `CC(C)(CNC(=O)c1cc(=O)[nH]c2ccccc12)N1CCOCC1` belongs -6.8%; to `COc1ccc(/C=C2\SC(=O)N(CCC(=O)NCCCn3ccnc3)C2=O)cc1`, 3.21%; to `CCOC(=O)c1c(-c2ccccc2)oc2cc(Br)c(O)c(C=O)c12`, 49.9% (active).
As for `Cc1ccc(/C=C/C(=O)O)cc1S(=O)(=O)N1CCC(Cc2ccccc2)CC1`, the figure is 3.43%.
For `O=C(/C=C/NNC(=O)c1cccc(Br)c1)c1ccccc1`, the inhibition was 8.45%.
`CN(c1ccccc1)S(=O)(=O)c1cccc(NC(=O)Cc2ccc(Cl)cc2)c1`: the inhibition is -14.9%.
For `CC1(OC(=O)C2CCCC2)C(=O)C=C2C=C(c3ccc(C#N)cc3)OC=C2C1=O` (configuration not stated), the inhibition was 45.7% (active).
As for `CN1CCN(Cc2nc3cc(NC(=O)COc4ccc([N+](=O)[O-])cc4)ccc3n2C)CC1`, the figure is -4.73%; as for `O=C(CSc1nc2ccccc2[nH]1)N/N=C/C=C\c1ccccc1[N+](=O)[O-]`, 7.51%; as for `O=C(O)c1ccc([N+](=O)[O-])cc1Sc1ccsc1`, 5.83%.
With `O=C(Nc1nnc(SCc2ccccc2Cl)s1)c1cccc([N+](=O)[O-])c1`, the inhibition is 71.7% (active).
To `CNS(=O)(=O)c1cccc(C(=O)NC2CCCc3ccccc32)c1` (configuration not stated) belongs 5.31%; to `CCC(C)c1ccc(NC(=S)NCc2ccccn2)cc1` (configuration not stated), 2.58%; to `COc1cccc(NC(=O)NCc2ccc(F)cc2)c1`, 46.2% (active).
To `CCOC(=O)CCCNC(=O)COC(=O)c1cc(Br)c(Br)s1` belongs -7.58%.
As to `Cc1ccc2[nH]c(=O)c(CC=C(Cl)Cl)c(C)c2c1`, the inhibition was -4.78%.
Consider `O=C(Nc1ccccc1Cl)N1CCN(c2ccc3nncn3n2)CC1`, for which the inhibition is -9.87%.
Turning to `CCN(C[C@H]1N[C@@](CC)(C(=O)OC)[C@H]2C(=O)N(Cc3ccccc3)C(=O)[C@@H]12)S(=O)(=O)c1ccc(C(F)(F)F)cc1`, the inhibition is 1.74%.
As for `COC(=O)c1c(NC(=O)COC(=O)[C@@H](NS(=O)(=O)c2ccccc2)C(C)C)sc2c1CCC2`, the figure is 71% (active); as for `Cc1cc(C)n(-c2nnc(C)n2NC(=O)c2cccc(Cl)c2)n1`, -11.2%.
As to `O=C(O)c1ccc(S(=O)(=O)N2CCOCC2)o1`, the inhibition is 0.56%.
To `Cn1c(=O)c2c(SCC(=O)N3CCOCC3)nc(C3CC3)nc2n(C)c1=O` belongs -4.88%; to `c1ccc(C2=Nc3cccc4cccc(c34)N2)cc1`, 56.3% (active).
With `O=C(N/N=C\C1CC=CCC1)c1ccc(Br)o1` (configuration not stated), the inhibition was -3.72%.
To `CN(C)Cc1ccc(F)cc1Sc1cc(Cl)ccc1Cl` belongs 43.6% (active).
To `COc1nc(NC2CCCCC2)nc(N2CCCCCC2)n1` belongs 15.7%; to `NC(=O)c1ccc(Nc2ccc3c(c2)CCC3)c([N+](=O)[O-])c1`, 29.8%.
To `O=C1CN(C(=O)COc2c(Cl)cccc2Cl)c2ccccc2N1` belongs -0.21%; to `O=C(NCCCc1ccccc1)C(=O)c1c[nH]c2ccccc12`, 0.84%; to `Cc1c(Cl)c([N+](=O)[O-])nn1Cc1ccc(C(=O)N/N=C\c2cc(Cl)ccc2O)o1`, 64.3% (active).
`COc1ccc(C)cc1N(C)C(=O)c1coc(=O)c2ccccc12`: the inhibition was -10%.
As for `Cc1ccc(S(=O)(=O)N(Cc2cccc([N+](=O)[O-])c2)C(=O)N2CCN(C)CC2)cc1`, the figure is 3.55%; as for `Cc1ccc(S(=O)(=O)N(CC(=O)Nc2cccc([N+](=O)[O-])c2)Cc2ccc(Cl)cc2)cc1`, 75.6% (active).
As for `Cn1c(=O)cc(SCC(=O)N2CCCC2)c2cc(Cl)ccc21`, the figure is -13.1%.
To `Cc1cnc(C(=O)N2CCCC(N3CCN(c4ccccc4F)CC3)C2)cn1` (configuration not stated) belongs 8.65%.
`Cc1c(Cl)cccc1NC(=O)CC1SC(=NCC2CCCO2)NC1=O` (configuration not stated): the inhibition was 1.67%.
To `O=C(COC(=O)c1cccs1)NCc1cccs1` belongs -10.9%; to `CCN=C1SC(CC(=O)Nc2ccc(C)cc2)C(=O)N1CC` (configuration not stated), -0.27%; to `CCc1cccc(C)c1N1C(=O)CN(Cc2ccccc2)C1=S`, 88.4% (active).
To `NC(=O)C1CCN(C(=O)c2ccc(F)c(S(=O)(=O)N3CCOCC3)c2)CC1` belongs 0.71%; to `Cc1ccc(CSc2nc(-c3ccccc3)c(C#N)c(=O)[nH]2)cc1`, 49.2% (active); to `S=C(Nc1ccccc1)Nc1ccc2ccccc2c1`, -5.73%.
To `O=C1/C(=C/c2cccs2)CCc2ccccc21` belongs 15.7%; to `CC(C)(C)Cc1nnc(NC(=O)c2cc(-c3ccccc3)nc3ccccc23)s1`, 10.4%.
As for `COc1ccc(N(CC(=O)Nc2ccc(C)cc2C)S(=O)(=O)c2ccccc2[N+](=O)[O-])c(OC)c1`, the inhibition is -12.7%.
As for `O=C(Nc1cccc2c1CCCC2)c1ccc(F)cc1`, the figure is 9.34%.
To `C#CCOc1ccc(/C=C2/C(=O)NN(c3ccccc3)C2=O)cc1OC` belongs 3.6%; to `Cc1ccc(CNC(=O)CCN2C(=O)[C@@H]3Cc4ccccc4CN3C2=O)cc1`, 2.31%; to `O=C1c2ccccc2C(=O)N1Cc1cc(-c2ccccc2Cl)no1`, 56.3% (active).
Take `O=S1(=O)CCC(NC(=S)SCc2ccccc2Br)C1` (configuration not stated): the inhibition was -4.75%.
As for `Nc1c(N(CCCO)C(=O)C2CCCC2)c(=O)[nH]c(=O)n1Cc1ccccc1`, the figure is 2.96%; as for `Cc1cccc(NC(=S)Nc2ccc(Cl)c(Cl)c2)c1`, 41.4% (active); as for `CCOn1c(SC(C)C)nc2ccccc2c1=O`, 7.51%.
Take `S=C(NCCc1ccccc1)NCC1CCCO1` (configuration not stated): the inhibition was -7.53%.
To `N#CCC(=O)N/N=C/c1cn(Cc2ccc3ccccc3c2)c2ccccc12` belongs -9.5%; to `O=C(NCc1cccc(CNC(=O)Nc2cccc(O)c2)c1)Nc1cccc(O)c1`, 27.4%.
Take `Cc1c(/C=N\NC(=O)c2cc3ccccc3o2)c2ccccc2n1C`: the inhibition is -15.2%.
To `CCc1ccc(N2CC(C(=O)Nc3ccc(S(=O)(=O)Nc4nccs4)cc3)CC2=O)cc1` (configuration not stated) belongs -16.4%.
As for `COc1ccccc1CNC(=O)COC(=O)c1cccs1`, the figure is 0.37%; as for `O=C(NCc1ccccc1)[C@H]1C[C@@H]1[C@H](NP(=O)(c1ccccc1)c1ccccc1)c1ccccc1`, 55.2% (active).
To `O=C(CCn1nnc2ccccc2c1=O)N[C@@H](Cc1c[nH]c2ccccc12)C(=O)O` belongs 0.19%.
For the molecule `CCc1ccc2c(c1)C1(NN=C(c3ccccc3)S1)C(=O)N2` (configuration not stated), the inhibition was 12.8%.
As for `O=C(OCc1cc(Cl)ccc1OC(F)F)c1cccnc1`, the figure is -2.74%.
To `Cc1ccccc1CSc1nnc(-c2ccccc2)c(=O)[nH]1` belongs 11.3%; to `CC(=O)N1CCN(C(=O)c2cc(-c3ccc(Cl)s3)nc3ccccc23)CC1`, 2%.
Turning to `CN1C(C)(C)CC(NC(=O)CCC(=O)NC2CC(C)(C)N(C)C(C)(C)C2)CC1(C)C`, the inhibition is -1.23%.
To `Cc1ccc(NNC(=O)C2CCC2)cc1C` belongs -8.25%.
As for `CN(Cc1c(F)cccc1Cl)S(=O)(=O)c1cccs1`, the figure is 49.8% (active); as for `CCC(C)(C)n1nnnc1C(c1cccs1)N1CCN(c2nc3ccccc3s2)CC1` (configuration not stated), 1.17%.
For `Cc1onc(C(=O)NCc2ccc(F)cc2)c1[N+](=O)[O-]`, the inhibition is 1.98%.
Turning to `O=C(CSc1nnnn1C1CCCC1)Nc1ccc2c(c1)OCCO2`, the inhibition was -5.58%.
`O=C(COc1cc(Cl)c(Cl)cc1Cl)NC(=O)NC1CCCC1`: the inhibition is -1.73%.
For `Cc1c(NC(=S)NCc2ccc(F)cc2)cccc1[N+](=O)[O-]`, the inhibition is 77.1% (active).
As to `CCN1CCCC1CNC(=O)Cn1cnc2ccc(S(=O)(=O)N3CCC(C)CC3)cc2c1=O` (configuration not stated), the inhibition is -2.67%.
For the molecule `O=[N+]([O-])/C=C/c1ccc2c(ccn2Cc2ccccc2)c1`, the inhibition was 5.14%.
As for `Cc1cccc(C2c3[nH]c4ccccc4c3CCN2C(=O)c2cc(-c3cccn3C)n[nH]2)n1` (configuration not stated), the figure is 62.3% (active); as for `COc1ccc(CNC(=O)C2(CC3CC(c4ccccc4)=NO3)CCN(C(=O)c3cccc(O)c3)CC2)cc1` (configuration not stated), -7.3%.
In the case of `Cc1ccc(Oc2cc(NC(=O)CCCn3nc(C)c([N+](=O)[O-])c3C)cc([N+](=O)[O-])c2)cc1`, the inhibition is 62% (active).
On to `COCCN1C=C2C(=O)C(C)(OC(=O)C3CCCC3)C(=O)C=C2C=C1c1ccsc1` (configuration not stated), for which the inhibition was 2.63%.
Take `CCCCCc1c(C)nc(N2CCN(Cc3ccc4c(c3)OCO4)CC2)[nH]c1=O`: the inhibition is -0.63%.
For `S=C(NCc1ccco1)NCc1ccccc1Cl`, the inhibition is 13.4%.
To `COc1ccc(/C=C2\SC(=O)N(CCC(=O)NC3CCS(=O)(=O)C3)C2=O)cc1` (configuration not stated) belongs 5.85%.
With `COC(=O)N/N=C/c1c[n+]([O-])c2ccccc2[n+]1[O-]`, the inhibition was -2.96%.
To `Cn1cccc1C(=O)N1CCc2ccccc2C1` belongs -0.25%; to `Cc1ccc(Nc2ccc(C(N)=O)cc2[N+](=O)[O-])cc1`, 66.7% (active).

These data come from PubChem BioAssay AID504462 (Sanford-Burnham Center for Chemical Genomics, 2011).
